Where “and” joins values, the source holds several entries; their conditions need not be identical. Equal entries are not always repeated. The panel holds about 83,000 compounds, 20% with a hit somewhere; the sample as a whole holds those more often.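 Activity criterion: percent growth below 10, measured after cells in 96-well plates were exposed to a single compound concentration for 48 hours.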 Calls of active or inactive are those of the source.
How the values were obtained:
Experiment in all cases: NCI-60 one-dose screen, 48 h (100 = growth as untreated, 0 = no growth, -100 = all killed)
Conditions in all cases: 10 µM unless noted
SR leukemia = system: SR leukemia
RPMI-8226 leukemia = system: RPMI-8226 leukemia
OVCAR-8 ovarian = system: OVCAR-8 ovarian
OVCAR-5 ovarian = system: OVCAR-5 ovarian
OVCAR-4 ovarian = system: OVCAR-4 ovarian
SK-OV-3 ovarian = system: SK-OV-3 ovarian
IGROV1 ovarian = system: IGROV1 ovarian
OVCAR-3 ovarian = system: OVCAR-3 ovarian
HS 578T breast = system: HS 578T breast
NCI/ADR-RES ovarian = system: NCI/ADR-RES ovarian

Measured: growth

N#Cc1cc(-c2ccnc(Nc3ccc(N4CCN(C5COC5)CC4)cc3)n2)ccc1N1CCCC1
inactive: SR leukemia 23% | RPMI-8226 leukemia 36.6% | OVCAR-8 ovarian 79.5% | OVCAR-5 ovarian 93.5% | OVCAR-4 ovarian 43.9% | SK-OV-3 ovarian 52.8% | IGROV1 ovarian 55.3% | OVCAR-3 ovarian 94.5% | HS 578T breast 21.6% | NCI/ADR-RES ovarian 92.2%

O=C1Nc2cc(-c3ccc(NS(=O)(=O)c4ccc([N+](=O)[O-])cc4)cc3)ccc2/C1=C/c1ccc[nH]1
active: OVCAR-8 ovarian 7.53% | OVCAR-4 ovarian 6.68% | SK-OV-3 ovarian -16.9% | OVCAR-3 ovarian -29.4%
inactive: SR leukemia 12.9% | RPMI-8226 leukemia 13.5% | OVCAR-5 ovarian 27.5% | IGROV1 ovarian 39.2% | HS 578T breast 41.6% | NCI/ADR-RES ovarian 24.4%

CCc1ccccc1NC(=O)N/C(N)=N/c1nc2ccccc2s1
inactive: RPMI-8226 leukemia 15.7% | OVCAR-4 ovarian 16.7% | IGROV1 ovarian 20% | HS 578T breast 27.1%
active: SR leukemia 7.38% | OVCAR-8 ovarian -26.6% | OVCAR-5 ovarian 0.307% | SK-OV-3 ovarian 7.32% | OVCAR-3 ovarian -30.2% | NCI/ADR-RES ovarian -30.4%

O=C(Cn1c(/C=C/c2ccc([N+](=O)[O-])cc2)nc2ccccc2c1=O)Nc1ccccc1
inactive: SR leukemia 88.1% | RPMI-8226 leukemia 93.8% | OVCAR-8 ovarian 65.8% | OVCAR-5 ovarian 80% | OVCAR-4 ovarian 56.8% | SK-OV-3 ovarian 71.9% | IGROV1 ovarian 74.6% | OVCAR-3 ovarian 81.4% | HS 578T breast 54.2% | NCI/ADR-RES ovarian 54%

COc1ccc2[nH]c(=O)cc(-n3ncc(C(=O)/C=C/c4cc(OC)c(OC)c(OC)c4)c3C)c2c1
inactive: OVCAR-8 ovarian 14.5% | OVCAR-4 ovarian 36.5% | HS 578T breast 57.3%
active: SR leukemia -11.8% | RPMI-8226 leukemia -45.2% | OVCAR-5 ovarian -26.3% | SK-OV-3 ovarian 6.3% | IGROV1 ovarian -0.815% | OVCAR-3 ovarian -34.6% | NCI/ADR-RES ovarian 7.59%

Clc1ccc(CNc2nc(SCCN3CCOCC3)nc3c2cnn3CC(Cl)c2ccc(Br)cc2)cc1 (stereo not given)
active: SR leukemia -14.9% | RPMI-8226 leukemia 1.89%
inactive: OVCAR-8 ovarian 44.3% | OVCAR-5 ovarian 75.5% | OVCAR-4 ovarian 44.6% | SK-OV-3 ovarian 62.5% | IGROV1 ovarian 67.9% | OVCAR-3 ovarian 56.5% | HS 578T breast 49.4% | NCI/ADR-RES ovarian 34.5%

Nc1nnc(-c2cncc(Br)c2)c(-c2c[nH]c3ccc(Cl)cc23)n1
inactive: SR leukemia 54.1% | RPMI-8226 leukemia 48.5% | OVCAR-8 ovarian 89.8% | OVCAR-5 ovarian 94.2% | OVCAR-4 ovarian 56.2% | SK-OV-3 ovarian 103% | IGROV1 ovarian 68.6% | OVCAR-3 ovarian 100% | HS 578T breast 76.6% | NCI/ADR-RES ovarian 63.5%

COC(=O)c1c(C(=O)OC)c2c3ccccc3c3ccccc3n2c1C(=O)C(F)(F)F
inactive: SR leukemia 81.8% | RPMI-8226 leukemia 97.6% | OVCAR-8 ovarian 99.6% | OVCAR-5 ovarian 99.2% | OVCAR-4 ovarian 94.7% | SK-OV-3 ovarian 107% | IGROV1 ovarian 82.9% | OVCAR-3 ovarian 112% | HS 578T breast 99.2% | NCI/ADR-RES ovarian 93.7%

COc1ccc(C(=O)NNC(=O)CSc2nc3sc4c(c3c(=O)n2-c2ccc(Cl)cc2)CCCC4)cc1
inactive: SR leukemia 48.2% | RPMI-8226 leukemia 79% | OVCAR-8 ovarian 24.3% | OVCAR-5 ovarian 78.9% | OVCAR-4 ovarian 78.6% | SK-OV-3 ovarian 70.4% | IGROV1 ovarian 89.2% | OVCAR-3 ovarian 106% | HS 578T breast 60.4% | NCI/ADR-RES ovarian 56.9%

O=C1Nc2ccccc2/C1=C\c1ccc(OCC(=O)c2ccc(Br)cc2)cc1
inactive: SR leukemia 36.3% | RPMI-8226 leukemia 49.2% | OVCAR-8 ovarian 69.6% | OVCAR-5 ovarian 93.2% | OVCAR-4 ovarian 58.2% | SK-OV-3 ovarian 101% | IGROV1 ovarian 78.3% | OVCAR-3 ovarian 77.5% | HS 578T breast 84.5% | NCI/ADR-RES ovarian 47.8%

N#Cc1ccc(C(=O)NNC(=O)CSc2nc3sc4c(c3c(=O)n2-c2ccc(Cl)cc2)CCCC4)cc1
inactive: SR leukemia 47.6% | RPMI-8226 leukemia 54.6% | OVCAR-8 ovarian 34.4% | OVCAR-5 ovarian 31.9% | OVCAR-4 ovarian 73.8% | SK-OV-3 ovarian 72.7% | IGROV1 ovarian 30.7% | OVCAR-3 ovarian 91.8% | HS 578T breast 59.4% | NCI/ADR-RES ovarian 67.3%

COc1ccc(OC)c(Cn2cc(C#N)c(N)c2C(=O)c2ccc(Br)cc2)c1
inactive: SR leukemia 14.4% | RPMI-8226 leukemia 58% | OVCAR-8 ovarian 33.9% | OVCAR-5 ovarian 71.1% | OVCAR-4 ovarian 57.1% | SK-OV-3 ovarian 50.9% | IGROV1 ovarian 48.7% | OVCAR-3 ovarian 55.9% | HS 578T breast 45.2% | NCI/ADR-RES ovarian 23.2%

COc1ccc2[nH]c(O)c(N=Nc3nc(-c4ccc(Cl)cc4)cs3)c2c1
active: SR leukemia 5.78% | OVCAR-8 ovarian -64.4% | OVCAR-4 ovarian -49.9% | SK-OV-3 ovarian -38.4% | IGROV1 ovarian -3.99% | OVCAR-3 ovarian -90.4% | HS 578T breast 9.33% | NCI/ADR-RES ovarian -37.4%
inactive: RPMI-8226 leukemia 13.1% | OVCAR-5 ovarian 10.3%

O=C(NC(=S)N1CCN(c2ncnc3c2cnn3-c2ccccc2)CC1)c1ccc(Br)cc1
inactive: SR leukemia 14.1% | RPMI-8226 leukemia 83.4% | OVCAR-8 ovarian 47.4% | OVCAR-5 ovarian 81.8% | OVCAR-4 ovarian 41.9% | SK-OV-3 ovarian 57% | IGROV1 ovarian 72.1% | OVCAR-3 ovarian 89.6% | HS 578T breast 53.8% | NCI/ADR-RES ovarian 53.9%

CCCCNc1ccc2c3c(cccc13)C(=O)N(NCC(O)COc1ccc3c(C)cc(=O)oc3c1)C2=O (stereo not given)
inactive: SR leukemia 70.2% | RPMI-8226 leukemia 69.3% | OVCAR-8 ovarian 91.2% | OVCAR-5 ovarian 106% | OVCAR-4 ovarian 74.6% | SK-OV-3 ovarian 99.4% | IGROV1 ovarian 78.9% | OVCAR-3 ovarian 87.8% | HS 578T breast 80.7% | NCI/ADR-RES ovarian 85.8%

O=C(CSc1nc2ccccc2c(=O)[nH]1)Nc1ccccc1C(=O)O
inactive: SR leukemia 95.2% | RPMI-8226 leukemia 102% | OVCAR-8 ovarian 109% | OVCAR-5 ovarian 105% | OVCAR-4 ovarian 109% | SK-OV-3 ovarian 90.7% | IGROV1 ovarian 109% | OVCAR-3 ovarian 106% | HS 578T breast 79.3% | NCI/ADR-RES ovarian 103%

Nc1nn2c(-c3cc4ccccc4oc3=O)ccnc2c1N=Nc1ccccc1
inactive: SR leukemia 59.1% | RPMI-8226 leukemia 105% | OVCAR-8 ovarian 42.2% | OVCAR-5 ovarian 82.3% | OVCAR-4 ovarian 96.6% | SK-OV-3 ovarian 60.1% | IGROV1 ovarian 47.5% | OVCAR-3 ovarian 82.7% | HS 578T breast 75.8% | NCI/ADR-RES ovarian 47.2%

O=C(N=Nc1c(O)[nH]c2ccc(Br)cc12)c1ccc2nc(-c3ccc(Cl)cc3)[nH]c2c1
active: OVCAR-8 ovarian -25.9% | OVCAR-4 ovarian -28% | IGROV1 ovarian -49.4% | OVCAR-3 ovarian -4.77% | HS 578T breast -1.71%
inactive: SR leukemia 15.1% | RPMI-8226 leukemia 58.6% | OVCAR-5 ovarian 10.6% | SK-OV-3 ovarian 24.3% | NCI/ADR-RES ovarian 92.4%

COc1ccc(C(=O)C[n+]2cccc3c4ccccc4ccc32)cc1
inactive: SR leukemia 34.4% | RPMI-8226 leukemia 25.2% | OVCAR-8 ovarian 25.9% | OVCAR-5 ovarian 58.3% | OVCAR-4 ovarian 33.4% | SK-OV-3 ovarian 50.1% | IGROV1 ovarian 67.4% | OVCAR-3 ovarian 51.7% | HS 578T breast 58.9% | NCI/ADR-RES ovarian 97.7%

COc1cc2cc(C(=O)N3C[C@@H](CCl)c4c3cc(OC(=O)N(CCC(=O)N3CCN(C)CC3)[C@H]3CCSSC3)c3ccccc43)[nH]c2c(OC)c1OC
active: SR leukemia -22.9% | RPMI-8226 leukemia -5.04% | OVCAR-8 ovarian -49.8% | OVCAR-5 ovarian -4.73% | OVCAR-4 ovarian -11.9% | IGROV1 ovarian -16.7% | OVCAR-3 ovarian -55.8% | HS 578T breast -14.1% | NCI/ADR-RES ovarian -55.3%
inactive: SK-OV-3 ovarian 10.8%

CC1=C(C(=O)Nc2ccccc2)C(c2ccc3ccccc3c2)n2c(nc3ccccc32)N1 (stereo not given)
active: OVCAR-8 ovarian 6.23% | OVCAR-4 ovarian -35.4% | OVCAR-3 ovarian -21.9%
inactive: SR leukemia 38.4% | RPMI-8226 leukemia 40.8% | OVCAR-5 ovarian 97.9% | SK-OV-3 ovarian 107% | IGROV1 ovarian 67.4% | HS 578T breast 40.3% | NCI/ADR-RES ovarian 41.4%

COc1ccc(NC(=O)N/N=C/c2c[nH]c3ccccc23)cc1
active: OVCAR-3 ovarian -34.1%
inactive: SR leukemia 23.4% | RPMI-8226 leukemia 24.9% | OVCAR-8 ovarian 20.5% | OVCAR-5 ovarian 37.4% | OVCAR-4 ovarian 69.9% | SK-OV-3 ovarian 37.5% | IGROV1 ovarian 40.8% | HS 578T breast 27.1% | NCI/ADR-RES ovarian 15.3%

C=CC(=O)N1CCN(c2ccc3nc4c(nc3c2C(F)(F)F)C(=O)c2ncccc2C4=O)CC1
inactive: SR leukemia 33.2% | SK-OV-3 ovarian 91.1% | HS 578T breast 75.8% | NCI/ADR-RES ovarian 47.5%
active: RPMI-8226 leukemia -20.2% | OVCAR-8 ovarian -9.34% | OVCAR-5 ovarian 2.97% | OVCAR-4 ovarian -96.4% | IGROV1 ovarian -42.6% | OVCAR-3 ovarian -15.3%

COc1ccc2nc(NC(=O)c3ccc(N(C)C)cc3)sc2c1
inactive: SR leukemia 42.5% | RPMI-8226 leukemia 31.9% | OVCAR-8 ovarian 75.7% | OVCAR-5 ovarian 93% | OVCAR-4 ovarian 75% | SK-OV-3 ovarian 111% | IGROV1 ovarian 99.5% | OVCAR-3 ovarian 94.5% | HS 578T breast 95.9% | NCI/ADR-RES ovarian 52.9%

CSc1ccc(OCc2nc3ccccc3n2-c2cccc(NS(C)(=O)=O)c2)cc1
inactive: SR leukemia 82.6% and 89.5% | RPMI-8226 leukemia 93.7% and 91.1% | OVCAR-8 ovarian 99.5% and 88.4% | OVCAR-5 ovarian 130% and 117% | OVCAR-4 ovarian 93.8% and 69.4% | SK-OV-3 ovarian 110% and 83.5% | IGROV1 ovarian 95.3% and 82.8% | OVCAR-3 ovarian 118% | HS 578T breast 80.9% and 65% | NCI/ADR-RES ovarian 96.5% and 79.7%

CN(C)c1nc(NCCNS(=O)(=O)c2ccc(C(=O)/C=C/c3ccc(F)cc3)cc2)nc(N2CCOCC2)n1
inactive: OVCAR-8 ovarian 42.3% | OVCAR-5 ovarian 96% | OVCAR-4 ovarian 64.5% | SK-OV-3 ovarian 82.5% | OVCAR-3 ovarian 64.1% | HS 578T breast 73.5% | NCI/ADR-RES ovarian 49.3%
active: SR leukemia -25.7% | RPMI-8226 leukemia -28.4% | IGROV1 ovarian -44.9%
